The text below walks through data of PubChem BioAssay AID1645887 (National Center for Advancing Translational Sciences (NCATS), 2021).

Values joined by “and” are separate entries in the source; they are usually repeats but may differ in a detail not shown here. Equal entries are not always repeated. Among all 16,000 compounds or so, about 40 (0.2%) were called active. Not shown: some 1% with an inconclusive outcome. For the sample, actives were picked, then their nearest neighbours and some compounds at random. The source holds several records for some structures; these can differ, active in one and inactive in another. Unmarked numbers belong to inactive results. Calls follow the shape of the dose curve; as a rule, active = well fitted activation curve with a large enough effect; inconclusive = small, poorly fitted or top-dose-only effect, or another doubt; inactive = no such curve, though single readings can be large or run the other way.
% is scaled to controls: 0 for no effect and ±100 for the full control effect; potency is read from the fitted curve at half-maximal effect.

Chain of Rap guanine nucleotide exchange factor 4 (Homo sapiens) (Q8WZA2 whole entry, looked up): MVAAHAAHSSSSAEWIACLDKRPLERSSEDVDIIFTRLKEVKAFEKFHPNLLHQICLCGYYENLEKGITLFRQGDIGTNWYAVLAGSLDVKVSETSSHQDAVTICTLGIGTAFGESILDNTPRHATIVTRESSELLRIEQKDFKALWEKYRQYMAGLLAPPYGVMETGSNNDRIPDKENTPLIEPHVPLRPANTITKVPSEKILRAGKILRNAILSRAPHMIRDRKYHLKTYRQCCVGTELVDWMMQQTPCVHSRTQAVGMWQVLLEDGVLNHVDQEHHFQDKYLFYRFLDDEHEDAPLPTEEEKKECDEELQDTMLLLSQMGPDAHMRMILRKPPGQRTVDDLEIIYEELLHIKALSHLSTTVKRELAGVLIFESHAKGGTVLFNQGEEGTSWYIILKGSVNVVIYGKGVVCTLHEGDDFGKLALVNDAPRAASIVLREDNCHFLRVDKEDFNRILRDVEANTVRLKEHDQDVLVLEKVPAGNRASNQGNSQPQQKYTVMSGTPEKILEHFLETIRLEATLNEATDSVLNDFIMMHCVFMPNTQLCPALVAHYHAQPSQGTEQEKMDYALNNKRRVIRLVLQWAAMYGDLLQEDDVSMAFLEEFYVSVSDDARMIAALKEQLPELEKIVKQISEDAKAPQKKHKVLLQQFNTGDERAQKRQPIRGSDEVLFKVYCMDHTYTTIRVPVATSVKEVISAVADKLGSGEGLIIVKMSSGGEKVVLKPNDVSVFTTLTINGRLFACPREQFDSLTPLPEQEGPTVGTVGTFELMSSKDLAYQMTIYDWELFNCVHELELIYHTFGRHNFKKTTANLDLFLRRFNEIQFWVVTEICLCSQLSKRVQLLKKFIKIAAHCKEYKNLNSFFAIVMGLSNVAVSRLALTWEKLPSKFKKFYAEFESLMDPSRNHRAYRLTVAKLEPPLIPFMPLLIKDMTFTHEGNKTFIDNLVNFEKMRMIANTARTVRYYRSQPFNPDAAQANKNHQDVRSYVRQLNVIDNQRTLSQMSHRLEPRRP

This experiment has as its target Rap guanine nucleotide exchange factor 4 (Homo sapiens) (UniProt Q8WZA2). Kind of experiment: Validation qHTS for agonist of cAMP-regulated guanine nucleotide exchange factor 4 (EPAC2).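 As to activation: exchange makes BODIPY-GDP fluorescence drop when released from Rap1B; series mostly up to about 150 µM.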 To be noted: EPAC2 Rap1B BODIPY-GDP exchange, fluorescence; activation: stronger effect = higher value. From the text:
Principle Investigator: Xiaodong Cheng Ph.D.
The University of Texas Medical Branch, […], TX
In multi-cellular eukaryotic organisms, the effects of cAMP are transduced by two ubiquitously-expressed intracellular cAMP receptors, the classic protein kinase A/cAMP-dependent protein kinase (PKA/cAPK) and the more recently discovered exchange protein directly activated by cAMP/cAMP-regulated guanine nucleotide exchange factor (EPAC/cAMP-GEF). Both PKA and EPAC are ubiquitously expressed in all tissues, and an increase in intracellular cAMP levels will lead to the activation of both PKA and EPAC. Therefore, careful dissections of the individual role and relative contribution of EPAC and PKA within the overall cAMP signaling in various model systems are critical for further elucidating the mechanism of cAMP signaling. To date no EPAC-specific antagonists and agonist, as well as isoform-specific agonists have been reported, and developing EPAC-specific pharmacological probes to determine the physiological functions that EPAC play in the overall cAMP-mediated signaling remains a major challenge within the research field. Furthermore, identified regulators of EPAC may lead to new mechanism-based therapeutic strategies specifically targeting the EPAC / cAMP-signaling components as EPAC has been implicated to play important roles in major human pathological conditions such as diabetes, heart disease, and cancer.
This qHTS will be used to screen the Molecular Libraries Small Molecule Repository (MLSMR) as a concentration-titration series using the NCGC unique quantitative screening (qHTS) platform to find activators for EPAC1. In addition, this assay will also be used as a counterscreen for the EPAC2 qHTS. This fluorescent based assay is developed and validated for EPAC1 that measures exchange using EPAC effector Rap1 complex with BODIPY-GDP, a GDP analog with a tethered fluorophores. Activators are identified by monitoring the change in fluorescence signal as the exchanged free BODIPY-GDP has a reduced fluorescence compared to Rap1-bound BODIPY-GDP. Increase in signal (activation) is the desired outcome for the EPAC1 agonist while no activity in this assay is desired for the EPAC2 agonist counterscreen.
[1] de Rooij, J., Zwartkruis, F. J., Verheijen, M. H., Cool, R. H., Nijman, S. M., Wittinghofer, A., and Bos, J.L. (1998) Nature 396, 474-477.
Briefly, three uL of reagents (100 nM EPAC2, 250 nM RAP1B-BODIPY-GDP, 50 uM GDP) were dispensed into a 1536-well Greiner black solid-bottom medium binding assay plate. Controls and test compounds (23 nL) were transferred to the plate via a Kalypsys pin tool equipped with a 1536-pin array. The plates were centrifuged at 1,000 rpm for 15 seconds followed by 5 minute incubation at room temperature. The assay plates were read at 5 minute intervals for 30 minutes in the ViewLux plate reader using 480nm excitation and 540nm emission filters. The results were normalized to the agonist positive control of 6.5 mM cAMP.
Background: In qHTS, concentration-response curves come from the screen itself.
`CC1=NCCc2c1[nH]c1cc(O)ccc21`: the Potency was 100 µM (active).
For the compound `Nc1ccc(N=Nc2ccccc2)cc1`, the activation is -19.5%.
The same measure, in the same setting: as for `NCC(O)c1cccc(O)c1` (configuration not stated), the figure is -5.63%.
As to `Cc1cc(O)ccc1Cl`, the activation was -10.1% and -9.14%.
On to `COc1ccc2[nH]cc(CCN(C(C)C)C(C)C)c2c1`, for which the activation was -8.55%.
Regarding `O=C1OC2(c3cc(Br)c(O)cc3Oc3c2cc(Br)c(O)[c]3[Hg])c2ccccc21` (configuration not stated), the Potency was 3.98 µM (active).
Turning to `C[C@H]1[C@@H]2Cc3ccc(O)cc3[C@@]1(C)CCN2C`, the activation was -8.04%.
The same measure, in the same setting: as for `CCN1C[C@]2(COC)CC[C@H](OC)[C@@]34C5C[C@@H]6[C@@H](OC)C[C@@]7(OCO[C@@]7([C@@H](O)C23)[C@@H]14)C5[C@H]6OC` (some centres not stated), the figure is -3.22%.
Same read-out and setting: as for `c1cnc(N2CC3(CCNCC3)C2)nc1`, the figure is 2.58%; as for `CCOC(=O)[C@]12Cc3c(cc(OC)c(OC)c3OC)[C@H]1N(Cc1ccccc1)C(=O)c1ccccc12`, -19.3%.
With `CC(C)C[C@H](NC(=O)[C@H](Cc1ccccc1)NC(=O)CNC(=O)[C@H](CO)NC(=O)[C@@H](N)Cc1ccc(O)cc1)C(=O)N[C@H](C(=O)O)[C@H](C)O`, the activation was 9.65%.
On the same count and under the same terms, under `O=C1/C(=C/c2ccc(N(CCCl)CCCl)cc2)Cc2ccccc21` stands -1.94%.
For `C[C@]12CCC3C(CC[C@H]4C[C@H](O)CC[C@]34C)[C@@H]1CC[C@@H]2C(=O)CO` (some centres not stated), the activation is -7.64%.
As to `CN1C2CC(OC(=O)C(CO)c3ccccc3)CC1C(O)C2` (configuration not stated), the activation was -0.713%.
For the compound `O=c1[nH]cc(N(CCCl)CCCl)c(=O)[nH]1`, the Potency is 100 µM (active).
In the case of `CN1CCC2(CC1)CCN(C(=O)c1ccco1)CC2`, the activation is 1.62%.
Still for that read-out and setting: as for `COc1cc(C[C@@H](C)N)c(OC)cc1C`, the figure is -5.23%; as for `NC(N)=NCCCCCCCCCCN=C(N)N`, -12% and 0.499%.
In the case of `CC1(C)C(O)CC(=O)[C@]2(C)C1CC(=O)[C@]1(C)C2CC[C@@]2(C)C(c3ccoc3)OC(=O)C3O[C@@]321` (some centres not stated), the activation was -10.4%.
On the same count and under the same terms, under `[O]=[Cd]` stands -0.16%; under `O=S(=O)(O)c1cc(O)ccc1O`, -9.91%.
Regarding `COc1ccc2c3c([nH]c2c1)C(C)=NCC3`, the activation was 23% and -2.23% and 8.55%.
For the compound `CC1=NN=C(c2ccc(N)cc2)c2cc3c(cc2C1)OCO3`, the Potency was 89.1 µM (active) and the activation was -34.2%.
For the compound `CC(C)(C)c1cc(O)ccc1O`, the Potency was 56.2 µM (active) and the activation was -17%.
On to `CN1CCCC2(CCN(C(=O)c3ccco3)CC2)C1`, for which the activation is 0.865%.
